Source: PubChem
SUMO Mot1 rescue: inhibitors of SUMOylation pathway: yeast Mot1-301 growth rescue; S. cerevisiae Mot1-301 growth rescue, ATP luminescence, 38.5C; percent above DMSO median, 100 means doubled; growth rescue, % at 18.8 µM; hit rate 1% among 320,000; AID 2716;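 active means every valid replicate shows activation above 250% relative to neutral control wells; inactive means the rest, any valid replicate at or below 250%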
Efflux pump mplx: blocks antifungal efflux pumps in multiplex yeast assay; hit rate 0.44% among 330,000; inhibition, % at 10 µM; S. cerevisiae Candida pump triplex, Nile Red efflux;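 active means plate passing quality check with inhibition over a set limit, or well fluorescence over plate mean plus 4 SD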;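 further: Nile Red retained in pooled yeast measured as flow cytometry median fluorescence; higher means more Nile Red kept so more efflux inhibition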
A1 inh: inhibitors of the anti-apoptotic protein A1, read as caspase activation | hit rate 0.066% among 330,000 | MEF A1-2A-BIM cells, Caspase-Glo 3/7 luminescence, 3 h; percent of clofoctol response, vehicle zero | caspase activation, % (concentration not given with the values);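 active means over half of replicate activation scores above 10%, or exactly half above 10 with the replicate mean above 10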
VLA-4 inh: inhibition in a human VLA-4 binding assay | VLA-4 expressing cells, ligand binding flow cytometry | P13612 | inhibition, % (about 7 µM as worked out from the volumes in the protocol) | hit rate 0.2% among 330,000; in the data active means inhibition above about 50%
ALR H2O2 inh: inhibitors of human sulfhydryl oxidase ALR; P55789; purified ALR, DTT oxidation, H2O2 HRP-luminol luminescence; inhibition, % (concentration not given with the values); hit rate 3.8% among 290,000;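 active means mean replicate inhibition above about 79%, with every replicate also reaching it, limit read from the data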
AHR activator: human AHR activation; hit rate 2.5% among 320,000; P35869; AHR-responsive luciferase reporter cells, luminescence; activation, % at 5 µM; in the data active means activation above about 47%
Yeast Mot1 SUMO: SUMO pathway inhibitors in yeast Mot1-301 growth | shares compounds with SUMO Mot1 rescue | S. cerevisiae Mot1-301 galactose growth, ATP luminescence, 24 h; -100 = growth of slx-deleted rescue strain | growth activity, percent, % at 42 µM | 2,300 tested, under 10 active;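 active means Signal drops as the depositor expects, and the fitted half-maximal dose is no more than ten times the top valid tested dose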;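 further: more negative values mean stronger growth rescue toward the control strain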
Of the large screens only hits and unclear results are named; the others gave an inactive call (follow-up assays come after a bar, where shown). Most compounds without a hit are left out; they make up all but 7.2% or so of the library.

O=c1c2ccccc2nc(-c2ccco2)n1Cc1ccccc1	none
CCc1ccc(S(=O)(=O)NCc2cccnc2)cc1	SUMO Mot1 rescue 571.4 | Yeast Mot1 SUMO inactive
CCCOC(=O)c1c(-c2ccc(OC)cc2)oc2ccc(-c3ccc(OC)nc3)cc12	SUMO Mot1 rescue 632.6 | Yeast Mot1 SUMO inactive
CC(NC(=O)OCc1ccccc1)C(=O)N1CC(O)CC1C(=O)O (stereo not given)	SUMO Mot1 rescue 451 (no result: Efflux pump mplx, A1 inh, VLA-4 inh, ALR H2O2 inh, AHR activator) | Yeast Mot1 SUMO inactive
COCCNC(=O)c1ccccc1N(Cc1ccccc1)S(=O)(=O)c1ccccc1	none
Cc1ccc(S(=O)(=O)N2CCC(NC(=O)c3ccccc3)CC2)cc1	none (no result: ALR H2O2 inh)
O=C(N1CCOCC1)C1(S(=O)(=O)c2ccccc2)CC=CC1	SUMO Mot1 rescue 639.3 | Yeast Mot1 SUMO inactive
Cc1ccccc1OCc1nc(-c2ccccc2)no1	SUMO Mot1 rescue 390 | Yeast Mot1 SUMO inactive
O=Cc1nc(-c2ccc(Cl)cc2)n2ccccc12	none
Cc1ccc(N=Nc2c(C)[nH]n(-c3ccccc3)c2=O)c(C)c1	none
CCOc1cc(/C=N/NC(=O)C(=O)N/N=C/c2ccc(O)c(OCC)c2)ccc1O	SUMO Mot1 rescue 768 | Yeast Mot1 SUMO inactive
COc1ccc(C(=O)Nc2cc(C)nn2-c2ccc(F)cc2)cc1	none
CC(C(=O)NCCN1CCOCC1)(c1ccccc1)c1ccccc1	SUMO Mot1 rescue 667 (no result: ALR H2O2 inh) | Yeast Mot1 SUMO inactive
O=C(NC(=S)NCc1nc2ccccc2[nH]1)c1ccccc1F	none
Cc1ccc2nc(NC(=S)NC(=O)c3cccs3)sc2c1	none
Cc1cc(C)n2c(SCC(C)C)nnc2n1	SUMO Mot1 rescue 770.4 | Yeast Mot1 SUMO inactive
O=C(c1cccs1)N(C(=O)c1cccs1)c1ccc(Br)cn1	SUMO Mot1 rescue 481.6 (no result: ALR H2O2 inh) | Yeast Mot1 SUMO inactive
CCc1cc2c(=O)c(-c3nc4ccccc4[nH]3)coc2c(CN2CCCCC2)c1O	SUMO Mot1 rescue 477.5 | Yeast Mot1 SUMO inactive
CCOC(=O)CN(Cc1sccc1C)C(=O)Nc1ccc(OCC)cc1	none
Cc1ccc(Nc2c([N+](=O)[O-])c(=O)oc3ccccc23)cc1C	none
CCc1c(C)c2ccc(OCC(=O)OC(C)C)c(C)c2oc1=O	none | Yeast Mot1 SUMO inactive
CC(C)(Oc1ccc(Cl)cc1)C(=O)NCc1ccc(S(N)(=O)=O)cc1	none
CCOC(=O)CSc1ccc(-c2nc3cc(C)c(C)cc3[nH]2)cn1	none
C=CCNc1nnc(SC2CC(=O)N(c3ccc(OCCC)cc3)C2=O)s1 (stereo not given)	SUMO Mot1 rescue active | Yeast Mot1 SUMO inactive
CC(=O)c1cccc(NC(=O)c2csc3c2CCCCC3)c1	none
COc1ccc(NC2CCCN(C(=O)CCc3scnc3C)C2)cc1 (stereo not given)	SUMO Mot1 rescue 439.3, ALR H2O2 inh 99.3 | Yeast Mot1 SUMO inactive
Cc1ccnc(NC(=O)Cc2ccc(F)cc2)n1	none
O=C1CCC(C(=O)N2CCN(c3ccccc3)CC2)CN1CC1CCCCC1 (stereo not given)	SUMO Mot1 rescue 532 | Yeast Mot1 SUMO inactive
Cc1ccc(S(=O)(=O)n2cccc2C)cc1	SUMO Mot1 rescue 688 | Yeast Mot1 SUMO inactive
COc1ccc(OC)c(/C=N\Nc2nccs2)c1	none
CCOC(=O)C1(Cc2cccc(F)c2)CCN(C(=O)c2cnccn2)CC1	SUMO Mot1 rescue 632 | Yeast Mot1 SUMO inactive
CCCOc1ccc(N2C(=O)CC(NCc3cccs3)C2=O)cc1 (stereo not given)	none (no result: ALR H2O2 inh)
